These results are taken from ChEMBL document CHEMBL4888484, “Replenishing the malaria drug discovery pipeline: Screening and hit evaluation of the MMV Hit Generation Library 1 (HGL1) against asexual blood stage Plasmodium falciparum ,using a nano luciferase reporter read-out” (2022).

The structures appear in SMILES notation. About 540 (0.36%) of roughly 150,000 compounds showed an effect of 50% or more. The sample as a whole holds a higher share of strong results than the screen did.

This assay has as its system Plasmodium falciparum. The assay can be described thus: Primary screen in NF54 nanoGlo assay, in single point, at 2uM, 72h; a lower Z score goes with more inhibition. The format is functional, Erythrocyte. To be noted: timepoint 72 hour.
Regarding `Nc1nn2cc(-c3cc4ccccc4o3)nc2c2ccccc12`, the “% Inhibition” value is reported as -6% and the Z score is 1.22.

For `CCc1ccccc1C(=O)OCc1nccn1C`, the “% Inhibition” value was determined as -3% and the Z score is on record as 0.26.

`C[C@@H]1CN(CCCCO)CCN1C(=O)OC(C)(C)C`: the “% Inhibition” value is on record as -1% and the Z score was 0.08.

As to `CCOc1cc(CNCCCn2ccnc2)ccc1OCc1ccccc1`, the “% Inhibition” value is listed as 46% and the Z score is listed as -2.57.

For `Clc1ccccc1OCCn1nc(C2CC2)nc1C1CC1`, the “% Inhibition” value is 2% and the Z score is reported as -0.37.

For `Fc1ccc(Cc2nnc3n2CCCC3)cc1`, the “% Inhibition” value is 3% and the Z score turned out to be -0.52.

For `O[C@@H](CNc1ncnc2sccc12)c1ccc(Cl)c(F)c1`, the “% Inhibition” value is listed as 28% and the Z score came to -3.21.

Turning to `CCn1ccc(CNCCNc2ccncc2C)n1`, the “% Inhibition” value is given as -3% and the Z score was found to be 0.68.

With `COc1ccc(CN(Cc2nnn(C)n2)C2CCCCC2)cc1OC`, the “% Inhibition” value was -7% and the Z score stood at 1.05.

`OC1(c2csc(CN3CCOCC3)n2)CCN(Cc2ccccn2)CC1`: the “% Inhibition” value stood at -9% and the Z score is 1.39.

Turning to `Cc1nc(C)c(CC(=O)N2CCN(c3ccccc3)CC2)c(=O)[nH]1`, the “% Inhibition” value was -33% and the Z score was determined as 3.87.

In the case of `Cn1n[n+](CCCCC(Cl)(Cl)Cl)c2ccccc21`, the “% Inhibition” value is 65% and the Z score is recorded as -4.82.

Regarding `Cc1nc(Nc2ccc3c(c2)OCCO3)cc(-c2ccccc2)n1`, the “% Inhibition” value is on record as 5% and the Z score amounted to -0.89.

Consider `COc1ccc([C@@H](CC(=O)N2CCCC2)c2cn(Cc3ccccc3)c3ccccc23)cc1`, for which the “% Inhibition” value is recorded as -8% and the Z score stood at 0.98.

On to `CCc1nnc2c(S(=O)(=O)N(Cc3cccc(Cl)c3)c3ccccc3)cccn12`, for which the “% Inhibition” value is reported as -17% and the Z score is 2.2.

With `CN(C)CCN(Cc1ccsc1)C(=O)c1cc2cc(F)ccc2[nH]1`, the “% Inhibition” value is -5% and the Z score turned out to be 0.68.

In the case of `Cn1ccc(-c2nnc(NC(=O)C3CCCCC3)o2)n1`, the “% Inhibition” value is on record as -10% and the Z score is given as 1.57.

In the case of `C[C@@H](c1cccnc1)N(C)CC(=O)Nc1nccs1`, the “% Inhibition” value is 9% and the Z score is on record as -1.03.

`Cc1cnc(C(=O)NC2CCCCCCC2)cn1`: the “% Inhibition” value is 18% and the Z score was -2.33.

Consider `COc1ccc(-c2c(-c3cccc(OC)c3)[nH]c3c2c(=O)[nH]c(=O)n3C)cc1`, for which the “% Inhibition” value amounted to 90% and the Z score is on record as -8.97.

In the case of `C[C@H](NCCn1cccn1)C(=O)N1CCCCC1`, the “% Inhibition” value was 3% and the Z score was -0.33.

`Clc1cccc(CNCCCNc2ccncc2)c1Cl`: the “% Inhibition” value stood at 67% and the Z score is listed as -8.81.

Turning to `Cc1ccccc1-c1oc(C)c(C)[n+]1[O-]`, the “% Inhibition” value was 2% and the Z score is -0.28.

For the compound `O=C1CCCN1c1ccc(NCc2cccc(O)c2)cc1F`, the “% Inhibition” value came out at -2% and the Z score is recorded as 0.32.

Turning to `COc1ccc(NC(=O)[C@H](NC(=O)Cc2c[nH]c3ccccc23)c2ccc(C)cc2)cc1`, the “% Inhibition” value is on record as -9% and the Z score was determined as 1.46.

With `Cn1nccc1[C@@H](O)CNC(=O)C1(c2cccnc2)CC2(CCC2)C1`, the “% Inhibition” value is -8% and the Z score is listed as 1.59.

With `Cc1ccc(S(=O)(=O)Nc2c(S(=O)(=O)c3ccccc3)c3nc4ccccc4nc3n2CCc2ccccc2)cc1`, the “% Inhibition” value is given as 86% and the Z score is -14.39.

Turning to `OC1=Nc2c(ncn2-c2cc(F)cc(F)c2)[C@@H](c2cccnc2)C1`, the “% Inhibition” value is listed as 34% and the Z score stood at -3.88.

`N#CC(c1nc2ccccc2s1)c1nc2ccccc2s1`: the “% Inhibition” value is listed as 60% and the Z score was 0.46.

Turning to `COc1cc(Br)c(NC(=O)N(C)CC(C)C)cc1OC`, the “% Inhibition” value is reported as -13% and the Z score is 1.89.

For the compound `O[C@@H](Cc1ccc2ccccc2n1)c1ccccc1`, the “% Inhibition” value is on record as 33% and the Z score was 0.78.

Consider `CC(C)n1c(=O)c(NCc2cccc(C(F)(F)F)c2)nc2ccncc21`, for which the “% Inhibition” value amounted to 24% and the Z score was -2.33.

For the compound `Cc1cccc2c1OCC[C@H]2NC(=O)Cn1cnc2c1CCNC21CCOCC1`, the “% Inhibition” value is given as -5% and the Z score is listed as 0.76.

In the case of `Cc1nc(CNc2ccc(S(=O)(=O)CCO)cc2)cs1`, the “% Inhibition” value is on record as -22% and the Z score stood at 4.06.

As for `O=C(O)CCC(=O)NC1=NN2C(=NC(c3ccccc3)=C[C@H]2c2ccc(Cl)cc2)N1`, the “% Inhibition” value is recorded as -39% and the Z score worked out at 4.56.

`COc1ccc(-c2nnc(-c3nc(NCc4ccc5c(c4)OCO5)c4ccccc4n3)o2)cc1`: the “% Inhibition” value was -7% and the Z score is given as 1.27.

As for `Cn1c(-c2ccc(Cl)c(Cl)c2)c[n+](CC(=O)c2ccc(-c3ccccc3)cc2)c1N`, the “% Inhibition” value was found to be 53% and the Z score is on record as -0.87.

For `Cc1nc(CC(=O)NC[C@H](O)COc2ccc(F)cc2)cs1`, the “% Inhibition” value is -3% and the Z score was determined as 0.65.

`NC(=O)c1n[nH]c2ccc(NC(=O)c3nn(-c4ccccc4)c(=O)c4ccccc34)cc12`: the “% Inhibition” value is listed as -3% and the Z score came to 0.31.

Consider `CCc1nsc(N2CC(C)N(CC#N)C(C)C2)n1` (stereo not given), for which the “% Inhibition” value is recorded as -3% and the Z score is 0.45.
